# In the library only some 6.1% were active in any assay of this set; here they are far more common.
# RORgamma inh: inhibitors of mouse ROR gamma transcriptional activity; Potency, µM (titrated, usually from 53.6 µM), for the others: top-dose activity change, negative = inhibition, actives largely listed as inhibitors; 5.4% of 310,000 active; AID 2551; Drosophila S2 Gal4-RORgamma UAS-luciferase reporter, 20 h; P51450; also: % is scaled to controls: 0 for no effect and ±100 for the full control effect; nearly all actives have a fitted effect of over 60% in size
# Target sequence (P51450 whole entry, looked up, the tested form may be a part): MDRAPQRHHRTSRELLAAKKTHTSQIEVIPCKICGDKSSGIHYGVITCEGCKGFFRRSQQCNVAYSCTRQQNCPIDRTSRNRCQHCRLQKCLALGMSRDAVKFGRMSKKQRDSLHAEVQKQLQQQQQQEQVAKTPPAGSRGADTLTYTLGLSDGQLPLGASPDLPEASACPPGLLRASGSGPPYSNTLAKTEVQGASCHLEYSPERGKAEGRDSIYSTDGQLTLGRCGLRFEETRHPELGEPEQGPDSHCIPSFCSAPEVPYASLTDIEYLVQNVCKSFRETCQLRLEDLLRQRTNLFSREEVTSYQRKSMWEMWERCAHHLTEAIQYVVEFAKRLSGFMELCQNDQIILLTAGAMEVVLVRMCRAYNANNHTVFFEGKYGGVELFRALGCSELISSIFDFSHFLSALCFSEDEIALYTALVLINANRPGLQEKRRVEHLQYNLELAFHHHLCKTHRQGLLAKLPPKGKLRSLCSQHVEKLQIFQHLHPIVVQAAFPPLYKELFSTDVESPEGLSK
#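 Drosophila S2 cells stably expressing Gal4-DBD/mouse RORγ fusion under metallothionein promoter plus UAS-luciferase; compound 1 h, then 700 uM CuSO4 induction for 20 h at ambient temperature; inhibition read as reduced luminescence.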
# HepG2 tox: kills HepG2 cells in TGF-b inhibitor counter-screen; HepG2 CAGA-GFP viability, ATP luminescence, 18 h; Potency, µM (titrated, usually from 46.1 µM), inactives show top-dose activity change, negative = cytotoxicity, most hits filed as cytotoxic; 0.76% of 410,000 active; AID 588856
#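 HepG2 CAGA-GFP cells (1000/well, DMEM with 1% FBS) received compound, then TGF-beta at 500 pg/mL final, and were incubated 18 hours at 37 degrees C. Viability was read by CellTiter-Glo luminescence. Media-only wells were set as complete cell-killing and DMSO as no toxicity.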
# S2 tox: reduces viability in counter-screen for ATXN expression inhibitors; 0.49% of 400,000 active; Potency, µM (doses to about 56.7 µM), usual class: cytotoxic; S2 cells (HEK-293 line with an ATXN2-luciferase reporter) viability, CellTiter-Fluor protease fluorescence, 24 h; also: nearly all actives have a fitted effect of over 40% in size
# VP16 counter: counter-screen for ROR gamma inhibitors: Gal4-VP16 reporter; 3.5% of 310,000 active; Drosophila S2 Gal4-VP16 UAS-luciferase, luminescence, 20 h; Potency, µM (doses to about 53.6 µM), for the others: at the top dose activity, negative = inhibition, hits mostly inhibitors;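 also: Gal4-VP16 expression switched on by copper sulfate through the metallothionein promoter; % is scaled to controls: 0 for no effect and ±100 for the full control effect; nearly all actives have a fitted effect of over 50% in size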
# TGFb inhibitor: blocks TGF-b signaling | HepG2 CAGA-GFP TGF-b/SMAD3 reporter, GFP fluorescence, 18 h; TGF-beta stimulated, 500 pg/mL final | Potency, µM (titrated, usually from 46.1 µM), inactives show at the highest dose activity, negative = inhibition, hits mostly inhibitors | 1.2% of 410,000 active; also: % is scaled to controls: 0 for no effect and ±100 for the full control effect; nearly all actives have a fitted effect of over 65% in size
#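 Inhibition was scored as loss of TGF-beta-induced (500 pg/mL final, 18 hours, 37 degrees C) GFP in HEPG2 cells carrying a CAGA-GFP reporter, in DMEM with 1% FBS. Well GFP was summed per cell; Activity was normalised to unstimulated and stimulated DMSO wells, then concentration-response fitting.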
# ATXN2 expr inh: inhibitors of ATXN2 expression | 0.72% of 360,000 active | HEK-293 ATXN2-luciferase reporter, luminescence, 24 h | Potency, µM (top dose mostly 57 µM), without a hit: at the top dose activity change, negative = inhibition, actives largely listed as inhibitors; also: % is scaled to controls: 0 for no effect and ±100 for the full control effect; nearly all actives have a fitted effect of over 55% in size
#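 ATXN2-luciferase reporter cells (luciferase flanked by upstream and downstream ATXN2 gene portions) were treated 24 h at 37 °C with compounds at up to 57 uM. SteadyGlo luminescence gave expression; GF-AFC fluorescence gave viability.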
# * marks the source's active call; other numbers are inactive results; i = inactive; ? = inconclusive; / = not tested or not shown; ! = not confirmed by another sample; [ ] = another dose, or the depositor's remark. Calls follow the shape of the dose curve; as a rule, active = well fitted curve in the direction sought with a large enough effect; inconclusive = small, poorly fitted or top-dose-only effect, or another doubt; inactive = no such curve, though single readings can be large; an effect the other way counts as inactive or inconclusive. Potency is read from the fitted curve at half-maximal effect.
SMILES,RORgamma inh,HepG2 tox,S2 tox,VP16 counter,TGFb inhibitor,ATXN2 expr inh
O=C(COc1ccc(/C=N/NC(=O)c2cc3ccccc3o2)cc1Cl)Nc1ccccc1,1.3µM*,-69%,8.9µM*,0.89µM*,2µM*,10µM*
CCCCCCCCCC[n+]1ccc(/C=C/c2ccc(N(C)C)cc2)c2ccccc21,/,-94%,/,/,?,/
COCCOC(=O)C1=C(C)N=C2SCCC(=O)N2C1c1ccc(OCc2ccccc2)c(OC)c1 (configuration not stated),/,-34%,i,/,16%,10%
COc1ccc(OC)c(NC(=O)Cn2c(=O)n(-c3ccc(Cl)cc3)c(=O)c3c(C)c(C)sc32)c1,/,-12%,i,/,7%,8%
CCN1CCN(Cc2c(O)ccc3cc(-c4ccc(OC)cc4)c(=O)oc23)CC1,/,-14%,/,/,4%,8%
COC(=O)Cc1nc(NC(=O)c2cccs2)sc1C,20%,0%,i,-2%,14%,44%
S=c1[nH]nc(-c2ccccn2)n1/N=C/c1cccc(Cl)c1,11µM*,3%,i,?,14%,1%
COCC#Cc1ccc(C2NC(C(=O)O)CCC2C)cc1 (configuration not stated),8%[10 µM],/,/,0%[10 µM],/,/
O=C(c1cc(-c2ccc(Cl)cc2)on1)N1CCOCC1,10µM*,-49%,i,?,2%,-18%
CCOc1cc2[nH]c(=O)n(CCCCC(=O)N3CCN(c4ccccc4)CC3)c(=O)c2cc1OCC,/,1%,i,/,0%,1%
CCCc1c(C(=O)N/N=C/c2sccc2C)nnn1-c1nonc1N,?,-25%,i,5.6µM*,-13%,7%
CCCCNc1c(-c2ccc(OC)c(SC(C)CC)c2)nc2ccc(C)cn12 (configuration not stated),/,14µM*,11µM*,/,13µM*,13µM*!
CCC(=O)OCC(=O)[C@@]1(OC(=O)CC)[C@H](C)C[C@H]2[C@@H]3CCC4=CC(=O)C=C[C@]4(C)[C@@]3(F)[C@@H](O)C[C@@]21C,/,/,i,/,/,/
Cn1c(-c2c(N)n(CCCc3ccccc3)c3nc4ccccc4nc23)nc2ccccc21,0.79µM*,-14%,/,2.8µM*,?,-21%
COc1ccc(CCNC(=O)CCCn2c(=O)c3ccccc3n(Cc3cccc(Cl)c3)c2=O)cc1OC,/,-37%,/,/,11µM*,?
CCN(CC)S(=O)(=O)c1ccc(NC(=O)Nc2cccc(C(F)(F)F)c2)cc1,?,11µM*,?,?,?,20µM*
S=C(NCC1CCCO1)Nc1ccc(Nc2ccccc2)cc1 (configuration not stated),?,-4%,i,?,-17%,-17%
N#C/C(=C\c1ccco1)Sc1nc2ccccc2s1,-10%,-41%,i,13µM*,?,84%
Cc1ccccc1NC(=O)c1cccc(C(=O)Nc2ccccc2C)n1,38%,-5%,i,-1%,1%,4%
Cc1ccccc1NC(=S)NC(=O)/C=C/c1ccco1,?,-8%,i,13µM*,15%,-12%
O=C(CCC1N=C2c3ccccc3N=C(SCc3ccccc3F)N2C1=O)NC1CCCCC1 (configuration not stated),/,-44%,/,/,?,/
COc1ccc(-n2c(=O)c3c(c4cc(OC)ccc4n3C)n(Cc3cccc(OC)c3)c2=O)cc1,/,-56%,i,/,?,-9%
O=C(C[n+]1cccc2cc(Cl)ccc21)c1ccc2ccccc2c1,/,-86%,/,/,2%,/
Cc1cnc(C(=O)Nc2nc(-c3ccccc3)cs2)cn1,4.5µM*,-1%,i,4.5µM*,26%,-3%
O=C(COc1ccccc1)NNc1nc2c(F)cc(F)cc2s1,13µM*,-4%,i,0%,29%,-2%
SMILES,RORgamma inh,HepG2 tox,S2 tox,VP16 counter,TGFb inhibitor,ATXN2 expr inh
CCCc1nn2c(=O)cc(COC(=O)c3ccc(NC(=O)c4cccs4)cc3)nc2s1,/,-23%,/,/,11µM*,/
COc1cnc(-c2ccccn2)nc1Oc1cccc(Cl)c1,2.8µM*,-17%,?,16µM*,-20%,-13%
CCCN1C(C(=O)c2ccccc2)=C(OC(=O)COc2ccccc2)c2ccccc2S1(=O)=O,/,-24%,/,/,?,/
COc1ccc(OC(=O)N(CC(=O)O)Cc2ccc(OCCc3nc(-c4ccccc4)oc3C)cc2)cc1,/,/,i,/,/,0%
Cc1ccccc1CSc1cn(CC(=O)N2CCCC2)c2ccccc12,/,-28%,/,/,0%,/
Cc1cc(-c2n[nH]c(=S)n2/N=C/C(Cl)=C/c2ccccc2)n[nH]1,8.9µM*,-20%,i,?,?,36%
O=C(N/N=C/c1cccc(O)c1)c1ccccc1O,?,-19%,i,-3%,6%,6%
Cc1cccc(-c2nc(CN3CCCC(C(=O)NCc4ccc(Cl)cc4)C3)c(C)o2)c1 (configuration not stated),/,-18%,i,/,?,-8%
Cc1cccc(/C=N/n2c(-c3ccco3)n[nH]c2=S)c1,?,-18%,i,-20%,4%,1%
COc1cccc2cc(C(C)N(CCCN3CCOCC3)C(=S)Nc3ccc(C)c(C)c3)oc12 (configuration not stated),11µM*,-9%,i,?,-7%,-18%
O=C(NC(=S)Nc1cc(C(F)(F)F)ccc1Cl)c1ccccc1,2.5µM*,-40%,i,?,-23%,-5%
COc1ccc(NC(=O)c2c(NC(=O)C(F)(F)F)sc3c2CCCCC3)cc1,/,-23%,i,/,?,-4%
COc1ccc(N2CCN(S(=O)(=O)CCNC(=O)c3ccc(OC(C)C)cc3)CC2)cc1,/,-3%,/,/,-1%,/
COC(=O)c1ccc(NC(=O)CCS(=O)(=O)c2ccc(Br)cc2)cc1,8%,-2%,i,11µM*,-2%,/
O=C1CSC(=S)N1c1cccc(O)c1,13µM*,-35%,i,-6%,0%,-29%
Cc1cccc(N2CCN(C(=O)CSCc3c(C)noc3C)CC2)c1C,?,-14%,i,10µM*,-12%,-1%
Cc1cccc(NC(=O)CSc2ncnc3sc(C)c(C)c23)n1,16%,-6%,i,-12%,1%,-23%
COc1ccc(N2C(=O)/C(=C\c3ccco3)N=C2SCC(=O)NC(C)C)cc1Cl,?,9%,i,?,3%,3%
NC(CO)c1csc(Nc2ccc(C(F)(F)F)cn2)n1 (configuration not stated),/,-33%,i,/,-1%,14%
O=C(Nc1nc2ccccc2[nH]1)c1ccc(Cl)cc1,13µM*,-38%,?,2.8µM*,-18%,?
N=c1n(CCN2CCCCC2)c2ccccc2n1CC(=O)c1cccc([N+](=O)[O-])c1,?,13µM*,?,-66%,?,?
Cc1ccc2[nH]cc(C(c3ccccc3)c3ccc(Cl)s3)c2c1 (configuration not stated),/,11µM*,?,/,?,?
